From publication PMC7826789 (International Journal of Molecular Sciences, 2021)

What follows are compounds tested on NLK.
With `Fc1ccc(-c2nn3ccccc3c2-c2ccncc2)cc1` [GW434756X] the Kinases covered was “NLK”.
`O=C(O)/C=C/C(=O)O.OCCCNc1nccc(-c2c(-c3ccc(F)cc3)nn3cc(C(F)(F)F)ccc23)n1` [GW569293E] was tested, and the Kinases covered was “NLK”.
With `O=C(Nc1n[nH]c2cc(-c3cccc(F)c3)ccc12)C1CC1` [SB-735464] the Kinases covered was “NLK”.

The compounds below were run on NTRK1.
With `Cc1cn(-c2cc(NC(=O)c3ccc4c(c3)CN(c3cncnc3)C[C@@H]4C)cc(C(F)(F)F)c2)cn1` [D2202-1] the Kinases covered was “NTRK1”.
`COc1ccccc1-c1cc(/C=C2\C(=O)Nc3ncc(Br)cc32)cc(Br)c1O` [GW442130X] was tested, and the Kinases covered was “NTRK1”.
`Nc1ncnc2occ(-c3ccc(NC(=O)Nc4cc(C(F)(F)F)ccc4F)cc3)c12` [GW770249X] was tested, and the Kinases covered was “NTRK1”.

What follows are compounds tested on NUAK1.
With `CN1C(=O)c2ccccc2N(C)c2nc(Nc3cnn(C4CCNCC4)c3)ncc21` [XMD-17-51] the Kinases covered was “NUAK1”.
For `CCC(=O)Nc1cccc(Oc2nc(Nc3ccc(N4CCN(C)CC4)cc3OC)ncc2Cl)c1` [WZ4003], the Kinases covered was “NUAK1”.
In the case of `Cc1nc(Nc2cnn(C3CCNCC3)c2)nc2c1N(C)C(=O)c1cc3ccccc3cc1N2C` [HTH-01-015], the Kinases covered is reported as “NUAK1”.

These compounds were tested on PDGFRA.
For `Cc1cnc(N)c(/C=C/c2cncc(C(=O)NCCc3ccc(Cl)cc3Cl)c2)c1` [GSK190937], the Kinases covered was “PDGFRA”.
With `Nc1ncnc2occ(-c3ccc(NC(=O)Nc4cc(C(F)(F)F)ccc4F)cc3)c12` [GW770249X] the Kinases covered was “PDGFRA”.
With `Cn1ccc2ncnc(Oc3ccc(NC(=O)Nc4ccccc4)cc3)c21` [TPKI-69] the Kinases covered was “PDGFRA”.
For `O=C(Nc1ccccc1)Nc1cccc(Oc2ccc3nccn3n2)c1` [TPKI-39], the Kinases covered was “PDGFRA”.
In the case of `COc1cc2ncn(-c3cc(O[C@H](C)c4ccccc4Cl)c(C(N)=O)s3)c2cc1OC` [GSK237701A], the Kinases covered is reported as “PDGFRA”.
In the case of `COc1cc2nccc(Nc3ccc(OCc4ccc(NC(C)=O)cc4)cc3)c2cc1OC` [GW440135], the Kinases covered is reported as “PDGFRA”.
